Assay results from PubChem BioAssay AID641 (Vanderbilt High Throughput Screening Facility, 2007).
In all, about 58,000 compounds went through this assay and about 3,400 (5.9%) were called active.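 Rule for the calls: active = luminescence count or its row- and column-corrected plate score outside the 99.7% band of the plate's sample wells, on either side; inactive = the rest.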 The sample as a whole holds a higher share of actives than the screen did.

The compounds below were run against D(1A) dopamine receptor (Homo sapiens) (UniProt P21728) (assay: D1 CRE-luciferase signal change, two-sided – cell-based, HEK293 D1, dopamine EC30, D1 allosteric modulator project, primary screen (AID 641)). Conditions: dopamine EC30 potentiation, at 10 µM, actives deviate in either direction.
D(1A) dopamine receptor (Homo sapiens), sequence (P21728 whole entry, looked up): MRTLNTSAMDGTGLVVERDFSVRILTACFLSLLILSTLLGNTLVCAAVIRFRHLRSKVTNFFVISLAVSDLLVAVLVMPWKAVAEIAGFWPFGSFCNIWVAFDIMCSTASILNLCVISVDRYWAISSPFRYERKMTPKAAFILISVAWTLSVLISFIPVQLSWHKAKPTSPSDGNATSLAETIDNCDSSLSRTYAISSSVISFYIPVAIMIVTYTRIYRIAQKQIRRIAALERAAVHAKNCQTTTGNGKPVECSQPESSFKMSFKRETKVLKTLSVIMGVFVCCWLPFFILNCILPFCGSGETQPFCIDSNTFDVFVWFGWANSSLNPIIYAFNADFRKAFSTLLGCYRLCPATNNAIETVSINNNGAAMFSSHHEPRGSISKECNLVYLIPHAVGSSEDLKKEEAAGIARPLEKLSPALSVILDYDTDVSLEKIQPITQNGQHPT
For `CCOC(=O)C1CCCN(C(=O)c2cncc(Br)c2)C1` (stereo not given), the B-score was 0.42 (inactive). For `CCOC(=O)[C@H]1CCC[C@@H](NS(=O)(=O)c2ccc(NC(C)=O)cc2)C1`, the B-score was -0.0967 (inactive). `CC(=O)c1c(C)c[nH]c1C` was tested, and the B-score was -3.34 (active). In the case of `COc1ccc(C2CC(c3ccc(C)cc3)Nc3ncnn32)cc1` (stereo not given), the B-score is reported as 0.317 (inactive). In the case of `CN(C)/C=C1/C(=O)Nc2ccccc21`, the B-score is reported as 0.196 (inactive). `CCCCn1c(CN2CCN(CCO)CC2)nc2ccccc21` was tested, and the B-score was 1.03 (inactive). `CC1(C)CC(=O)C=C(NCCCNC2CCCCC2)C1` was tested, and the B-score was -0.045 (inactive). In the case of `COCCNc1nc(-n2nc(C)cc2C)nc2sc3c(c12)CCCC3`, the B-score is reported as 0.116 (inactive). With `Cc1noc(C)c1S(=O)(=O)N(CC(=O)NCc1ccc(Cl)cc1)c1ccc2c(c1)OCO2` the B-score was 0.0431 (inactive). For `Cc1cc(/C=N/n2cnnc2)c(C)n1-c1cccc(C(=O)O)c1`, the B-score was -0.0541 (inactive). For `COc1ccc(C(=O)n2nc(-c3ccc(C)cc3)nc2N)cc1OC`, the B-score was 0.0973 (inactive). `CC1OC2C(OC1C)N(S(C)(=O)=O)CCN2S(C)(=O)=O` (stereo not given) was tested, and the B-score was -0.145 (inactive). For `COc1ccccc1NC(=O)C1=C(C)NC2=C(C(=O)CCC2)C1c1ccc(C)o1` (stereo not given), the B-score was 0.26 (inactive). `CCOCCc1c(O)nc(SCC(=O)NCc2ccco2)[nH]c1=O` was tested, and the B-score was 1.04 (inactive). For `CC(=O)Nc1cccc(Oc2cc(C#N)c(C#N)cc2N2CCOCC2)c1`, the B-score was 10.6 (active). `c1nnc2c3c4c(sc3ncn12)CCC4` was tested, and the B-score was 0.277 (inactive). With `COc1ccc(/C(O)=C2/C(=O)C(=O)N(CCCN(C)C)C2c2ccccc2)cc1OC` (stereo not given) the B-score was -0.187 (inactive). In the case of `O=C(CSc1nnc2scc(-c3ccc(F)cc3)n12)NCc1ccco1`, the B-score is reported as 6.74 (active). For `CN(C)CCNC(CC(=O)Nc1ccc(Cl)c(Cl)c1)C(=O)O` (stereo not given), the B-score was 0.834 (inactive). `CC(=O)Nn1cc2c(=O)n(C)c(=O)n(C)c2c1` was tested, and the B-score was 0.00279 (inactive). `Cc1cc(C)c2nc(N3CCCC3)c(C#N)cc2c1` was tested, and the B-score was 0.082 (inactive). `COc1ccc(-c2noc(-c3cccc(OC)c3OC)n2)cc1OC` was tested, and the B-score was -0.715 (inactive). For `c1ccc(-c2cc(-c3nnc4sc(-c5ccccn5)nn34)[nH]n2)cc1`, the B-score was -0.359 (inactive). In the case of `Nc1nc2n(n1)C(c1ccco1)CC(c1ccc(Cl)c(Cl)c1)N2` (stereo not given), the B-score is reported as 0.226 (inactive). `C#CCNc1nc(C(C)C)nc2c1nnn2Cc1ccccc1F` was tested, and the B-score was 8.02 (active). `CC(=O)NCC(=O)N(C)C(C(=O)Nc1ccc2c(c1)OCCO2)c1ccccc1` (stereo not given) was tested, and the B-score was 1.86 (inactive). In the case of `CCc1nc2ccccc2n(CCOCCOCCn2c(=O)c(CC)nc3ccccc32)c1=O`, the B-score is reported as 2.08 (inactive). With `O=C(Nc1nc2cc3c(cc2s1)OCCO3)c1cccc(S(=O)(=O)N2CCOCC2)c1` the B-score was -0.542 (inactive). In the case of `CN1CCN(c2nc3c(c(=O)[nH]c(=O)n3C)n2Cc2cccc3ccccc23)CC1`, the B-score is reported as -2.28 (inactive). With `Cc1ccc(C(=O)NCCNS(=O)(=O)c2ccccc2)cc1` the B-score was -0.839 (inactive). `Cc1ccccc1OCC(=O)Nc1ccc(N2CCN(C(=O)C(C)C)CC2)c(Cl)c1` was tested, and the B-score was -0.399 (inactive). In the case of `C/C(Cl)=C\Cn1c(Nc2cccc(C)c2)nc2c1c(=O)n(C)c(=O)n2C`, the B-score is reported as 13.2 (active). With `CCNc1nc(SCCOc2ccccc2)nc(N(C)C)n1` the B-score was 1.16 (inactive). In the case of `Oc1ccc(-c2csc(Nc3cccnc3)n2)cc1`, the B-score is reported as 6.13 (active). With `O=C(CN1C(=O)c2ccccc2S1(=O)=O)N1CCc2ccccc21` the B-score was -3.68 (active). `CCOC(=O)N1CCC(NC(=O)c2cnn3ccccc23)CC1` was tested, and the B-score was 0.314 (inactive). With `O=C(c1ccco1)N1CCN(c2cccc(Cl)c2)CC1` the B-score was -0.482 (inactive). `COc1ccc(-c2nn(-c3ccccc3)cc2C(=O)Nc2nc(CC(C)=O)ns2)cc1` was tested, and the B-score was 0.451 (inactive). For `COCCCn1c(CCC(=O)O)ccc1-c1ccc(F)cc1`, the B-score was 0.034 (inactive). In the case of `CC(=O)N1CCc2cc(S(=O)(=O)Nc3ccccc3N3CCN(C)CC3)ccc21`, the B-score is reported as -0.699 (inactive). In the case of `O=C(Cn1cnc2c(nnn2-c2ccccc2)c1=O)N1CCC(Cc2ccccc2)CC1`, the B-score is reported as -0.43 (inactive). In the case of `Cn1c(-c2ccco2)nc2cc3ccccc3cc21`, the B-score is reported as -4.84 (active). In the case of `COC(CCN(C)C)(c1ccccc1)c1ccccc1`, the B-score is reported as -0.765 (inactive). In the case of `COc1ccc(C(=O)Nc2ccc3c(c2)OCO3)cc1OC`, the B-score is reported as 1.31 (inactive). `Cc1ccc2nc(NCCCNC(=O)c3cnccn3)c(C#N)cc2c1` was tested, and the B-score was 0.787 (inactive). With `CN1C(=O)c2ccc(NC(=O)c3c(F)c(F)c(F)c(F)c3F)cc2C1=O` the B-score was 0.371 (inactive). `COC(=O)C1=C(C)NC(=O)NC1/C=C/c1ccccc1` (stereo not given) was tested, and the B-score was 0.394 (inactive). `O=C(O)COc1nsnc1N1CCOCC1` was tested, and the B-score was 0.787 (inactive). `Cc1ccc(C)c(NC(=O)CSc2nnc(Cc3cccn3C)n2-c2ccc(F)cc2)c1` was tested, and the B-score was -0.0122 (inactive). `Cc1ccc(C(c2sc3nc(C)nn3c2O)N2CCN(c3ccc(F)cc3)CC2)cc1` (stereo not given) was tested, and the B-score was -1.2 (inactive). For `CC(=O)c1ccc(Oc2cc(C)nc(-n3nc(C)cc3C)n2)cc1`, the B-score was 11.6 (active). For `Cc1nc(N2CCN(c3ncccn3)CC2)c2oc3ccccc3c2n1`, the B-score was 3.11 (inactive). `CC/C(=N\O)C(C)(C)/[N+]([O-])=C/c1ccc(Br)cc1` was tested, and the B-score was 0.458 (inactive). In the case of `COc1ccc(CCNC(=O)CCn2c(=O)oc3ccccc32)cc1OC`, the B-score is reported as 6.86 (active). With `O=C(COC(=O)c1ccc(Oc2ccccc2)cc1)Nc1nnc(-c2ccccc2)o1` the B-score was -1.16 (inactive). In the case of `COc1cccc(-c2nnc(NC(=O)c3ccc(S(=O)(=O)N(CC(C)C)CC(C)C)cc3)o2)c1`, the B-score is reported as -2.79 (active). `c1ccc(-n2ncc(-c3nn[nH]n3)n2)cc1` was tested, and the B-score was -1.26 (inactive). In the case of `O=C(Nc1cccc(F)c1)c1ccc(S(=O)(=O)N2CCCC2)cc1`, the B-score is reported as -0.728 (inactive). In the case of `CC(Nc1nc(N2CCCC2)nc2ccccc12)c1ccccc1` (stereo not given), the B-score is reported as -4.18 (active). With `Cn1c(SCc2c(F)cccc2Cl)nnc1-c1cnccn1` the B-score was -0.043 (inactive). In the case of `COc1ccc(-c2cc(C(F)(F)F)nc(SCCC(=O)NCc3ccco3)n2)cc1`, the B-score is reported as 0.0331 (inactive). With `CCOc1ccc(N2C(=O)CC(N(O)c3ccccc3)C2=O)cc1` (stereo not given) the B-score was 0.305 (inactive). For `CCOc1ccccc1N(CC(=O)Nc1ccccc1C(=O)OC)S(C)(=O)=O`, the B-score was 0.461 (inactive). For `CN(CCc1ccccn1)S(=O)(=O)c1ccc2c3c(cccc13)C(=O)N2`, the B-score was 0.281 (inactive). `Cc1ccccc1Cn1c(=O)[nH]c2ccccc21` was tested, and the B-score was -0.259 (inactive). With `COC(=O)c1ccc(OC(=O)c2nn(C)cc2Cl)c(OC)c1` the B-score was -3.71 (active). For `N#CCCN1CCN(S(=O)(=O)c2ccc(S(=O)(=O)NC3CCCCC3)cc2)CC1`, the B-score was 3.08 (active). For `N#Cc1nc(N)nc(N(c2ccccc2)c2ccccc2)n1`, the B-score was 4.55 (active). For `O=C(O)c1ccc(NC(=O)c2cccs2)cc1`, the B-score was 0.0162 (inactive). `COc1ccc(C2/C(=C(/O)c3ccccc3)C(=O)C(=O)N2c2ncccn2)cc1OC` (stereo not given) was tested, and the B-score was -0.0203 (inactive). `COc1ccc(S(=O)(=O)Nc2ccc(S(=O)(=O)N3CCCCC3)cc2)cc1OC` was tested, and the B-score was 5.58 (active). With `Cc1c(CN2CCC(C)CC2)c(=O)n(-c2ccccc2)n1C` the B-score was 0.319 (inactive). `O=c1cccc(-c2ccc(Br)cc2)o1` was tested, and the B-score was 1.11 (inactive). In the case of `Cc1nnc(SCC(=O)NCc2ccccc2)s1`, the B-score is reported as 0.474 (inactive). With `CCOc1cccc(=O)c2c(C)n(CC3CCCO3)c(C)c12` (stereo not given) the B-score was 0.961 (inactive). `Cc1noc(NS(=O)(=O)c2ccc(N3CC(O)=C(c4ccccc4)C3=N)cc2)c1C` was tested, and the B-score was 0.215 (inactive). `N#Cc1nc(Cc2cccc3ccccc23)oc1NCc1ccc2c(c1)OCO2` was tested, and the B-score was -0.388 (inactive). `Cn1cccc1C(=O)NC(=O)COC(=O)Cc1coc2ccc3ccccc3c12` was tested, and the B-score was -0.19 (inactive). In the case of `COc1ccc(N2CCN(C(c3cc4ccc(C)cc4[nH]c3=O)c3nnnn3C3CCCC3)CC2)cc1` (stereo not given), the B-score is reported as 0.0349 (inactive). For `COc1ccc(C(=O)Cn2nnc(-c3ccc(N4CCOCC4)cc3)n2)cc1OC`, the B-score was 0.758 (inactive). `Cc1ccc(-c2cc(C(F)(F)F)n3nc(C(=O)N4CCCC4)cc3n2)cc1` was tested, and the B-score was 1.18 (inactive). For `COc1ccc(NC(=O)CN2CCN(S(=O)(=O)c3ccc(F)cc3)CC2)cc1Cl`, the B-score was 0.0874 (inactive). In the case of `CCn1cc(C(=O)NCc2ccc3c(c2)OCO3)c2cc(OC)c(OC)cc2c1=O`, the B-score is reported as 0.436 (inactive). With `CCSc1ncnc2c(C#N)c3n(c12)CCCCC3` the B-score was 13.8 (active). In the case of `Cn1c(=O)[nH]c(=O)c2c1nc(N1CCN(CCO)CC1)n2CCSc1nc2ccccc2s1`, the B-score is reported as 0.525 (inactive). In the case of `O=C(NCCN1CCOCC1)c1ccc2c(c1)ncn2C1CCCC1`, the B-score is reported as -0.956 (inactive). `CCCCn1c(SCC(=O)NCCc2ccc(OC)c(OC)c2)nc2c1c(=O)n(C)c(=O)n2C` was tested, and the B-score was 0.0783 (inactive). For `Cc1ccc(-c2nn(-c3ccccc3)cc2CN(Cc2ccccc2)C(=O)CCC(=O)O)o1`, the B-score was 13.6 (active). For `COC(=O)c1ccc(NC(=O)CN(c2ccc(C)cc2)S(=O)(=O)c2c(C)n[nH]c2C)cc1`, the B-score was -1.32 (inactive). With `CCC/C(O)=C1\C(=O)CC(C)(C)CC1=Nc1ccccc1OC` the B-score was 0.24 (inactive). For `CCOC(=O)C(C)Oc1cccc2c(=O)n(CC(=O)N3CCc4ccccc43)ccc12` (stereo not given), the B-score was 0.245 (inactive). With `CC(C)(C)c1nc(NCC2CCCO2)c2nnn(Cc3ccccc3)c2n1` (stereo not given) the B-score was 0.157 (inactive). `Nc1ccc(-c2nnc(-c3ccc(-c4ccccc4)cc3)o2)cc1` was tested, and the B-score was -0.481 (inactive). In the case of `COC(=O)c1ccc(CSc2nc3ccccc3c(=O)n2-c2cccc(OC)c2)o1`, the B-score is reported as 2.88 (inactive). In the case of `CCOC(=O)N1CCC(NC(=O)CCc2cn(C)c3ccccc23)CC1`, the B-score is reported as 2.11 (inactive). With `O=C(CCCn1c(=O)[nH]c2cc(Cl)ccc2c1=O)NCCN1CCN(c2ccccc2)CC1` the B-score was -3.76 (active). For `FC(F)Oc1ccccc1C1CC(c2ccc(Br)s2)Nc2ncnn21` (stereo not given), the B-score was 0.0618 (inactive). In the case of `COCCCNC(=O)c1c(F)c(F)c(F)c(F)c1F`, the B-score is reported as -0.712 (inactive). For `Cn1c(=O)c2[nH]c(NCC3CCCO3)nc2n(-c2ccccc2)c1=O` (stereo not given), the B-score was 2.53 (active). With `Cc1cc(=O)oc(C)c1C(=O)Nc1cnc2ccccc2c1` the B-score was -0.206 (inactive).
